Screening results: PubChem, National Center for Advancing Translational Sciences (NCATS)
A selection: hits, their analogues and other compounds. The true share with any hit is near 19%.
TDP1 cell CPT: qHTS for Inhibitors of human tyrosyl-DNA phosphodiesterase 1 (TDP1): qHTS in cells in presence of CPT. chicken DT40 Tdp1-/-;hTDP1 cells + 20 nM CPT, ATP luminescence, 48 h. Potency, µM (doses to about 46.2 µM), without a hit: at the top dose activity change, negative = growth inhibition, usual class: inhibitors. 420,000 compounds, 12% hits; also: potency is read from the fitted curve at half-maximal effect; % is scaled to controls: 0 for no effect and ±100 for the full control effect; nearly all actives have a fitted effect of over 55% in size
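Cell growth measured by CellTiter-Glo luminescence after a minimum 48 h, 37 C compound exposure with 20 nM CPT in Tdp1-knockout DT40 cells stably expressing hTDP1, seeded 400/well; qHTS titration format.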
TDP1 cell noCPT: qHTS for Inhibitors of human tyrosyl-DNA phosphodiesterase 1 (TDP1): qHTS in cells in absence of CPT. DT40 Tdp1-/- hTDP1 cells, no CPT, ATP luminescence, 48 h. Potency, µM (highest dose often 46.2 µM), for inactives: at the top dose activity change, negative = growth inhibition, most hits filed as inhibitors. AID 686978, 2013. 420,000 compounds, 15% hits; also: potency is read from the fitted curve at half-maximal effect; % is scaled to controls: 0 for no effect and ±100 for the full control effect; nearly all actives have a fitted effect of over 55% in size
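Chicken DT40 Tdp1-/- cells complemented with human TDP1, screened without camptothecin (DMSO vehicle only), 400 cells/well. Compounds pin-transferred, cells incubated at 37 °C for at least 48 hr. Growth read as ATP-dependent luminescence (CellTiter-Glo, 30 min at RT).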
HepG2 viability: qHTS for Inhibitors of TGF-b: Cytotox Counterscreen. HepG2 CAGA-GFP viability, ATP luminescence, 18 h. Potency, µM (series often up to 46.1 µM), for inactives: top-dose activity change, negative = cytotoxicity, usual class: cytotoxic. 410,000 compounds, 0.76% hits. AID 588856, 2011; also: potency is read from the fitted curve at half-maximal effect
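HepG2 CAGA-GFP cells (1000/well, DMEM with 1% FBS) received compound, then TGF-beta at 500 pg/mL final, and were incubated 18 hours at 37 degrees C. Viability was read by CellTiter-Glo luminescence. Media-only wells were set as complete cell-killing and DMSO as no toxicity.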
IL1B secr inh: qHTS for Inhibitors of Inflammasome Signaling: IL-1-beta AlphaLISA Primary Screen; THP-1 LPS/ATP IL-1B secretion, AlphaLISA, 16 h; active compounds read low; activity change, % at 57.5 µM; 360,000 compounds, 4.7% hits; AID 743279, 2014; in the data active = activity change below about -50%; inconclusive = mostly about -30% to -49%; also: % is scaled to controls: 0 for no effect and ±100 for the full control effect
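Secreted IL-1B measured by AlphaLISA bead assay after 16 h compound exposure of THP-1 cells; compounds (final up to 57.5 uM) added 1 h before LPS (250 ng/mL) and ATP (1.25 mM) stimulation; lower signal means less secretion.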
TGFb SMAD3 inh: qHTS for Inhibitors of TGF-b; HepG2 CAGA-GFP TGF-b/SMAD3 reporter, GFP fluorescence, 18 h; TGF-beta stimulated, 500 pg/mL final; Potency, µM (titrated, usually from 46.1 µM), for inactives: top-dose activity, negative = inhibition, most hits filed as inhibitors; 410,000 compounds, 1.2% hits; AID 588855, 2011; also: potency is read from the fitted curve at half-maximal effect; % is scaled to controls: 0 for no effect and ±100 for the full control effect; nearly all actives have a fitted effect of over 65% in size
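Inhibition of TGF-beta-driven CAGA-GFP reporter expression in HEPG2 cells is measured by cellular GFP fluorescence after 18 h stimulation with 500 pg/mL recombinant TGF-beta in 1% FBS medium at 37 degrees C.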
TDP1 inh: qHTS Assay for Inhibitors of Tyrosyl-DNA Phosphodiesterase (TDP1) | Tyrosyl-DNA phosphodiesterase 1 (Homo sapiens), Q9NUW8 | recombinant TDP1, AlphaScreen DNA substrate cleavage | Potency, µM (doses to about 130 µM), inactives show at the highest dose activity change, negative = inhibition, actives largely listed as inhibitors | 350,000 compounds, 0.28% hits | AID 485290, 2010; also: potency is read from the fitted curve at half-maximal effect; % is scaled to controls: 0 for no effect and ±100 for the full control effect; nearly all actives have a fitted effect of over 40% in size
Target sequence (Q9NUW8 whole entry, looked up): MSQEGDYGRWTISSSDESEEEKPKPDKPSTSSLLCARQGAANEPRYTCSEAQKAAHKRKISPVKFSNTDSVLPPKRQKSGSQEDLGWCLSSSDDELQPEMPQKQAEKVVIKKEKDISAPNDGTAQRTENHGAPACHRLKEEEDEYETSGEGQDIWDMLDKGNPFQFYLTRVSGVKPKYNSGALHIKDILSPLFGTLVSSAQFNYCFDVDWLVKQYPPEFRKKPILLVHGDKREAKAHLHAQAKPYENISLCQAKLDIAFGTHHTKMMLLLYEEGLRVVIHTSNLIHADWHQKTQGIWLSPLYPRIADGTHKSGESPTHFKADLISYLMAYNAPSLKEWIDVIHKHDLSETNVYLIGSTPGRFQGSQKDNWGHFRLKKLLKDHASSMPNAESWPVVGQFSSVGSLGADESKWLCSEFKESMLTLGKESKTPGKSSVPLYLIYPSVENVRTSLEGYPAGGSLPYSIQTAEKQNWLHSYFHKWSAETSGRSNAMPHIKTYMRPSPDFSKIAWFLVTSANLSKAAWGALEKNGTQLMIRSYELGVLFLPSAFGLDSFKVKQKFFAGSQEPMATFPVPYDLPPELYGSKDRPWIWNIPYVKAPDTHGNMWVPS
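Here, a 5' biotin and 3' phosphotyrosine-FITC DNA oligonucleotide reports Tdp1 activity: intact substrate bridges AlphaScreen beads, while cleavage leaves a 3' phosphate and drops signal. All incubations at room temperature.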
* hit, by the source's call; ? = inconclusive; nt = not tested or not shown; [ ] = remark or other dose. Unless noted, calls follow the shape of the dose curve; as a rule, active = well fitted curve in the direction sought with a large enough effect; inconclusive = small, poorly fitted or top-dose-only effect, or another doubt; inactive = no such curve, though single readings can be large; an effect the other way counts as inactive or inconclusive.

SMILES | TDP1 cell CPT | TDP1 cell noCPT | HepG2 viability | IL1B secr inh | TGFb SMAD3 inh | TDP1 inh
CCOc1ccc(C(=O)C(CN2CCOCC2)c2ccccc2)cc1 (stereo unspecified) | 3.3µM* | 3.3µM* | -81% | -95* | ? | 0%
O=C(Cc1cccc2ccccc12)NCCOc1ccccc1F | -27% | -24% | -1% | -84* | -18% | 1%
O=C(Nc1cc(S(=O)(=O)N2CCOCC2)ccc1Cl)c1ccc(=O)[nH]c1 | 15% | -19% | 0% | 15 | -6% | -5%
O=C(Nc1ccc(C(F)(F)F)cc1)c1cnc(N2CCN(c3ccccn3)CC2)c2ccccc12 | 21µM* | ? | -4% | 39 | -16% | -1%
Cc1ccccc1NC(=O)CSc1cn(CC(=O)N2CCCC2)c2ccccc12 | ? | ? | 3% | nt | -11% | -3%
CN(CCCNC(=O)CCC(=O)N1CCOc2ccccc21)Cc1ccccc1 | 5% | 3% | -2% | -25 | 6% | nt
Cc1cccc(NC(=O)c2c(Br)sc3c2CCCC3)c1 | ? | 23µM* | -35% | nt | ? | -6%[12.3 µM]
Cc1cccc(Sc2c([N+](=O)[O-])ncn2C)c1 | ? | 23µM* | -27% | -20 | 12% | -2%
Cc1n[nH]c(C)c1S(=O)(=O)N1CCN(S(=O)(=O)c2cccc(F)c2)CC1 | -1% | -10% | 1% | -15 | -4% | ?
CCOc1ccc(-n2ccnc(SCC(=O)NCc3cccc(OC)c3)c2=O)cc1 | 18µM* | 23µM* | -32% | -11 | -2% | -19%
O=C(CSc1nc2c([nH]c3ccccc32)c(=O)n1-c1ccccc1)N1CCCc2ccccc21 | 0% | 1% | -19% | nt | -7% | -4%
Cc1ccc(SCc2c(-c3ccccc3)nn(C)c2Cl)cc1 | ? | 16µM* | -29% | 7 | 6% | -6%
Cc1ccc(S(=O)(=O)N2CCOCC2)cc1NC(=O)COc1cccc(Oc2ccccc2)c1 | ? | ? | 17% | -3 | -2% | nt
Cc1cc2c(s1)c1cnn(Cc3ccc(S(C)(=O)=O)cc3)c(=O)c1n2C | nt | nt | nt | nt | nt | -1%
Cc1ccc(-c2cc3nc(-c4ccccc4)cc(N4CCC5(CC4)OCCO5)n3n2)cc1 | 16µM* | 18µM* | -5% | 0 | ? | -13%[56.1 µM]
COc1ccc(N2CCN(Cc3nnc(-c4ccc5c(c4)OCO5)o3)CC2)cc1 | ? | ? | 20% | nt | 88% | -5%
COc1ccc2c(c1)c(CC(=O)Nc1nnc(C3CC3)s1)c(C)n2C(=O)c1ccc(Cl)cc1 | 15µM* | 8.2µM* | -8% | 6 | -13% | 6%
Cc1ccc(OCC(=O)NCCc2nc3ccccc3[nH]2)c(C)c1 | ? | -25% | -21% | -2 | -1% | 2%
Brc1ccccc1OCCCCn1cnc2ccccc21 | 4.1µM* | 10µM* | -12% | -84* | -31% | 5%
